B2AR ag = beta2AR agonists driving receptor internalization, primary screen, cell-based, FAP fluorogen, flow cytometry | Beta-2 adrenergic receptor (Homo sapiens), P07550 | Am2.2-beta2AR cells | response, % (concentration not given with the values) | 340,000 tested, 0.43% active | AID 504454, 2011;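 active = response above a set limit, near 3 SD of response in nonfluorescent compounds, cut at about 42% in these data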
Dyrk1A ADPGlo = rat Dyrk1A kinase inhibitors, primary screen, biochemical, single point, plate reader. ADP-Glo luminescence, NFATc1 peptide. Dual specificity tyrosine-phosphorylation-regulated kinase 1A (Rattus norvegicus), Q63470. 310,000 tested, 0.43% active. AID 504441, 2011. inhibition, % at 12.5 µM; in the data active = inhibition above about 50%;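 also: plate controls were vehicle with enzyme for no effect and no enzyme for full effect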
A1 inh = caspase 3/7 activation in MEF A1-2A-BIM cells, primary screen, A1 inhibitor project, cell-based, luminescence, HTS; Caspase-Glo 3/7 luminescence, 3 h; percent of clofoctol response, vehicle zero; caspase activation, % (no concentration beside the values); 330,000 tested, 0.066% active; AID 2462, 2010;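 active = over half of replicate activation scores above 10%, or exactly half above 10 with the replicate mean above 10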
dFosB act = activators of delta FosB homodimer, primary screen, biochemical, fluorescence polarization, TAMRA-CDK5 oligo, single point | Protein FosB (Mus musculus), P13346 | purified delta FosB; percent of positive-control signal above neutral wells | activation, % at 25 µM | 340,000 tested, 0.99% active | AID 493131, 2011;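 active = mean activation above about 17%, with every replicate also reaching it, limit read from the data, passing the limit was not always enough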
Target sequence (P13346 whole entry, looked up): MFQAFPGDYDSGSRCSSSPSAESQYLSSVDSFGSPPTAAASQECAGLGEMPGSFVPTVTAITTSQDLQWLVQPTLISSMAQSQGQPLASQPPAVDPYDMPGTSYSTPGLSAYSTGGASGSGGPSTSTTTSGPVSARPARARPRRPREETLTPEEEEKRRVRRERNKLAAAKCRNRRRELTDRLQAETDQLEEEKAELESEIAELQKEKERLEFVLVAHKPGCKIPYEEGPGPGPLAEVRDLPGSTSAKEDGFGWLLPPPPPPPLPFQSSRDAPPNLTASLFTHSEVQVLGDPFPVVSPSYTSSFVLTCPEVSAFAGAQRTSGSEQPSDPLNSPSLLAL
Starred values were filed as active, the others as inactive. Shown are actives, neighbours in structure and some others; about 1.6% of the full set was active somewhere.

What do the screens show for `Cc1n[nH]c(=O)n1-c1ccc(C(C)(C)C)cc1`?
B2AR ag: 4.3; Dyrk1A ADPGlo: -4.8; A1 inh: -0.2; dFosB act: -3.3

Results for CCCCNC(=O)CNC(=S)N(Cc1ccccc1)Cc1cccnc1 ?
B2AR ag: 51.7*; Dyrk1A ADPGlo: 3.7; A1 inh: 1.8; dFosB act: -10.2

What do the screens show for `COc1ccc(N2CC(C(=O)N[C@@H](CC(C)C)C(=O)NC3CCCCC3)CC2=O)cc1` (stereo partly drawn)?
B2AR ag: -8.7; Dyrk1A ADPGlo: -2.9; A1 inh: 0.2; dFosB act: 7.8

Results for COc1ccc(NC(=O)c2cc(-c3ccccc3O)n[nH]2)cc1Cl ?
B2AR ag: -7.3; Dyrk1A ADPGlo: -0.9; A1 inh: -2.8; dFosB act: 25.5*

Results for CCN1CCN(c2cc(C)c3cc(NC(=S)NCCCN4CCc5ccccc5C4)ccc3n2)CC1 ?
B2AR ag: 26.0; Dyrk1A ADPGlo: 4.1; A1 inh: 0.3; dFosB act: 36.7*

What do the screens show for `COc1cc(/C=C2/SC(N)=NC2=O)ccc1Oc1ccc([N+](=O)[O-])cc1[N+](=O)[O-]`?
B2AR ag: -4.8; Dyrk1A ADPGlo: 37.5; A1 inh: -0.8; dFosB act: inconclusive

How did Cc1ccc(-c2csc3nnc(SCC(=O)Nc4nsc(-c5ccccc5)n4)n23)cc1 do in these assays?
B2AR ag: -11.2; Dyrk1A ADPGlo: 12.1; A1 inh: 1.1; dFosB act: 7.3

Results for COc1ccc(C)cc1Nc1nc(-c2c[nH]c3ccccc23)cs1 ?
B2AR ag: -22.4; Dyrk1A ADPGlo: 5.7; A1 inh: -0.2; dFosB act: 26.8*

How did COc1ccc2nc(C)cc(Nc3ccc(N4CCN(C)CC4)cc3)c2c1 do in these assays?
B2AR ag: 18.5; Dyrk1A ADPGlo: 2.1; A1 inh: 0.2; dFosB act: 76.6*

Results for O=Nc1c(O)c2ccccc2c2ccccc12 ?
B2AR ag: -5.6; Dyrk1A ADPGlo: 53.7*; A1 inh: -0.2; dFosB act: 2.2

Results for COc1ccc(/C=N/n2c(=O)[nH]c3c([nH]c4ccc(C)cc43)c2=O)cc1CN1CCOCC1 ?
B2AR ag: 3.3; Dyrk1A ADPGlo: 1.4; dFosB act: 14.4

How did O=C1C(Cl)=C(Nc2ccc(O)cc2)C(=O)c2ccccc21 do in these assays?
B2AR ag: 73.2*; A1 inh: 0.0; dFosB act: -1.8

Results for COc1ccc(/C=N/n2c(=O)[nH]c3c([nH]c4ccc(F)cc43)c2=O)cc1CN1CCCCC1 ?
B2AR ag: 0.2; Dyrk1A ADPGlo: 0.6; A1 inh: 0.3; dFosB act: 31.5*

How did Cc1c(-c2cccc(Cl)c2)nc2ccccc2c1C(=O)OC/C(O)=C(\C#N)c1nc2ccccc2[nH]1 do in these assays?
B2AR ag: 22.4; A1 inh: 1.8; dFosB act: -6.7

Results for O=C1c2ccccc2/C(=C\C#Cc2ccccn2)N1c1ccccc1 ?
B2AR ag: 15.2; A1 inh: 0.0; dFosB act: 3.4

How did COc1cccc(CN2CCC(C(=O)Nc3ccc(-c4cccc(C)c4)cc3)CC2)c1O do in these assays?
B2AR ag: 0.2; Dyrk1A ADPGlo: -3.8; A1 inh: -0.3; dFosB act: 40.2*

How did O=C(c1ccccc1)C1CC=CCC1C(=O)c1ccccc1 (stereo not drawn) do in these assays?
B2AR ag: 43.8*; Dyrk1A ADPGlo: 9.5; dFosB act: -0.6

How did CC(=O)n1cc(N(C(=O)CCl)c2ccc(Cl)cc2)c2ccccc21 do in these assays?
B2AR ag: 45.8*; A1 inh: 2.8

Results for COc1ccc2nc(C)cc(NCc3ccc(F)cc3)c2c1 ?
B2AR ag: -402.1; Dyrk1A ADPGlo: -2.8; A1 inh: 0.5; dFosB act: 8.8

Results for COCCOC(=O)/C(=C/c1ccc(OC(=O)c2ccccc2)cc1)C(C)=O ?
B2AR ag: 42.7*; Dyrk1A ADPGlo: 0.4; A1 inh: 0.3; dFosB act: -6.3

What do the screens show for `[N-]=[N+]=NC1CC(CO)OC1n1ccc(=O)[nH]c1=O` (stereo not drawn)?
B2AR ag: -3.4; Dyrk1A ADPGlo: -4.3; A1 inh: 0.2; dFosB act: -5.5

What do the screens show for `O=C(NC1CCCCC1)C(c1cccs1)N(C(=O)c1ccccn1)c1ccccc1` (stereo not drawn)?
B2AR ag: -2.3; Dyrk1A ADPGlo: -3.7; A1 inh: -1.0; dFosB act: -10.3

How did Cc1ccc(S(=O)(=O)N2CCCN(C(=O)c3cc4ccccc4[nH]3)CC2)cc1 do in these assays?
B2AR ag: 4.6; Dyrk1A ADPGlo: -5.3; A1 inh: 0.2; dFosB act: -4.8

Results for COc1ccccc1CNC(=O)C1Cc2cc(S(=O)(=O)N3CCCCC3)ccc2N1C(C)=O (stereo not drawn) ?
B2AR ag: -0.8; Dyrk1A ADPGlo: -0.4; A1 inh: 1.1; dFosB act: -3.7

How did Cc1ccc(NC2=C(Cl)C(=O)c3ccccc3C2=O)cc1 do in these assays?
B2AR ag: 35.5; Dyrk1A ADPGlo: 2.5; A1 inh: -1.0; dFosB act: -5.0

How did Cc1cc(N/N=C/c2ccc(O)cc2)c2cccc(C)c2n1 do in these assays?
B2AR ag: 19.6; Dyrk1A ADPGlo: 22.8; A1 inh: -1.4; dFosB act: 104.8*

What do the screens show for `COc1ccc(S(=O)(=O)Nc2ccc(-c3ccc4nnc(C)n4n3)cc2)c(OC)c1`?
B2AR ag: 16.3; Dyrk1A ADPGlo: -1.1; A1 inh: -0.1; dFosB act: 21.8*

Results for CC1CCCC(NC(=O)COC(=O)c2cc(=O)[nH]c3ccccc23)C1C (stereo not drawn) ?
B2AR ag: 8.2; Dyrk1A ADPGlo: -3.1; A1 inh: 1.1; dFosB act: 1.2

Results for O=C(O)c1cccc(NC(=O)c2ccc3c(c2)C(=O)N(c2ccccc2)C3=O)c1 ?
B2AR ag: 2.5; Dyrk1A ADPGlo: -1.8; A1 inh: 0.8; dFosB act: 4.9

What do the screens show for `NC(=S)NN=C1c2cc(OCCN3CCOCC3)ccc2-c2ccc(OCCN3CCOCC3)cc21`?
B2AR ag: 25.5; Dyrk1A ADPGlo: -0.6; A1 inh: -0.1; dFosB act: 39.4*

Results for O=C(COc1ccc2c3c(c(=O)oc2c1)CCC3)Nc1ccccn1 ?
B2AR ag: 60.7*; Dyrk1A ADPGlo: 0.2; A1 inh: -8.4; dFosB act: 11.5

How did Oc1cccc(/C=N/Nc2cc(N3CCCC3)nc(N3CCCC3)n2)c1 do in these assays?
B2AR ag: 10.6; Dyrk1A ADPGlo: 1.7; A1 inh: 0.0; dFosB act: 57.4*

What do the screens show for `CN(C(=O)COC(=O)c1ccc[nH]c1=O)C1CCCCC1`?
B2AR ag: 6.8; Dyrk1A ADPGlo: -4.4; A1 inh: -2.0; dFosB act: -2.5

How did COc1ccc2nc(C)cc(Nc3ccc(N4CCOCC4)cc3)c2c1 do in these assays?
B2AR ag: -1.3; Dyrk1A ADPGlo: -1.0; A1 inh: -1.0; dFosB act: 30.2*

What do the screens show for `O=C(COC(=O)c1cccs1)Nc1ccc(F)c(F)c1`?
B2AR ag: 3.0; A1 inh: 0.5; dFosB act: -5.6

Screens as filed in PubChem.
